Results filed as inconclusive are left out. Calls of active or inactive are those of the source. Calls come from the whole dose curve.
test: p53 small molecule agonists, cell-based qHTS assay with rat liver microsomes (AID 1963578); conditions: HCT-116 p53RE-bla, beta-lactamase ratio, 16 h; series mostly up to 66 µM; activation: at the top concentration
Source text: U.S. Tox21 Program National Center for Advancing Translational Sciences [NCATS] Division of Preclinical Innovation [DPI] U.S. Environmental Protection Agency [EPA] National Institutes of Environmental Health Sciences [NIEHS] National Toxicology Program [NTP] U.S. Food and Drug Administration [FDA] Tox21 Assay Overview: p53, a tumor suppressor protein, is activated following cellular insult, including DNA damage and other cellular stresses. The activation of p53 regulates cell fate by inducing DNA repair, cell cycle arrest, apoptosis, or cellular senescence. The activation of p53, therefore, is a good indicator of DNA damage and other cellular stresses. […] The activation of the reporter gene under culture conditions can be detected by fluorescence intensity. This cell line was used to screen the Tox21 10K compound library in the condition of presence of rat liver microsomes and to identify agonists that activate the p53 signaling pathway after in vitro metabolic activation (Ooka et al., Archive of Toxicology 96:1975-1987, 2022).
Tox21 Assay Protocol Summary: The p53RE-bla cells were dispensed at 4,000cells/3ul/well in 1536-well black-clear bottom plates. After the assay plates were incubated at 37 C, 5% CO2 incubator for 5 hours, 23 nL of compounds dissolved in DMSO, positive controls or DMSO only was transferred to the assay plate. Following compound addition, 3 uL of rat liver microsomes (Molecular Toxicology, Boone, NC) at final concentration of 0.5 mg/mL and 1uL of Beta-Nicotinamide adenine dinucleotide 2-phosphate (NADPH) at final concentration of 0.5 mg/mL were transferred to the assay plate. The plates were incubated at 37 C for 16 hours. 1 uL of LiveBLAzer detection mixture was added to each well and the plates were incubated at room temperature in the dark for 2 h.
% is set by controls: 0 for no effect and ±100 for the full control effect.

Structure (SMILES)	activation
O=C(O)C1(C(=O)O)CCC1.[NH2-].[NH2-].[Pt+2]	-0.791% [at 30.3 µM] (inactive)
COc1ccc(CN2CCN(C(c3ccc(F)cc3)c3ccc(F)cc3)CC2)c(OC)c1OC	0.845% [at 30.3 µM] (inactive)
FC(F)(F)c1ccc(Cl)cc1Cl	-2.32% (inactive)
CCOc1cc([N+](=O)[O-])c(OCC)cc1N1CCOCC1	-6.79% (inactive)
CN1C(=O)OC(C)(C)C1=O	-0.426% (inactive)
CCc1nn(C2CCCCC2)c2cc(C3(C#N)CCC(C(=O)O)CC3)ccc12 (stereo not given)	-1.07% (inactive)
Cc1cc(C(=O)O)ccc1[N+](=O)[O-]	0.26% (inactive)
CCCCCCCCCCCC(=O)Cl	-0.275% (inactive)
CCOC(=O)CC#N	-0.78% (inactive)
O=C(O)c1ccc[n+]([O-])c1	-1.83% [at 30.3 µM] (inactive)
CCCCCCCC/C=C\CCCCCCCCN	-3.7% [at 30.3 µM] (inactive)
CC(=O)c1c(C)cc(C(C)(C)C)cc1C	-1.55% (inactive)
CC(C)(C)C1=CC(=O)C(C(C)(C)C)=CC1=O	0.9% [at 30.3 µM] (inactive)
NS(=O)(=O)c1cc2c(cc1Cl)CN(C1CCCCC1)C2=O	-4.03% [at 30.3 µM] (inactive)
Cc1ccc(N(CC2=NCCN2)c2cccc(O)c2)cc1	-1.27% [at 30.3 µM] (inactive)
C[C@@H](CN1CC(=O)NC(=O)C1)N1CC(=O)NC(=O)C1	15.2% [at 30.3 µM] (inactive)
COc1cc(S(=O)(=O)O)c(C)cc1N=Nc1c(O)ccc2cc(S(=O)(=O)O)ccc12	-0.801% (inactive)
Cc1ncc(CO)c(C=O)c1O	-2.86% [at 30.3 µM] (inactive)
CC(C)(C)c1ccccc1	0.828% (inactive)
CN[C@@H]1[C@H](O)[C@H](NC)[C@H]2O[C@@]3(O)C(=O)C[C@@H](C)O[C@H]3O[C@@H]2[C@H]1O	1.56% [at 30.3 µM] (inactive)

Structure (SMILES)	activation
CCCCCCCCCCCCCCCCCC(=O)OCCCCCCCCCCCCCC(C)C	-0.0504% (inactive)
Cc1ccc2c(c1)C(=O)c1ccccc1C2=O	-0.802% (inactive)
O=P(O)(O)OCC(O)CO (stereo not given)	0.634% [at 30.3 µM] (inactive)
COc1cnc(NS(=O)(=O)c2ccc(N)cc2)nc1	-0.0632% [at 30.3 µM] (inactive)
NC(Cc1ccc(Cl)cc1)C(=O)O (stereo not given)	0.185% [at 0.249 µM] (inactive)
CCC1C(=O)OCC1Cc1cncn1C (stereo not given)	-3.38% [at 30.3 µM] (inactive)
CCC(=O)OC(=O)CC	-0.334% (inactive)
CC(C(=O)O)c1cccc(Oc2ccccc2)c1 (stereo not given)	0.486% [at 30.3 µM] (inactive)
c1cnc2c(n1)CCCC2	0.653% (inactive)
CC(C)(C)c1n[nH]c(=S)n(N)c1=O	-2.61% (inactive)
O=C1c2ccccc2C(=O)C1c1ccc2ccccc2n1	-7.12% [at 30.3 µM] (inactive)
CC(=O)c1ccc(Cl)c(Cl)c1Cl	-0.624% (inactive)
NC1CCN(c2nc3c(cc2F)c(=O)c(C(=O)O)cn3-c2ccc(F)cc2F)C1 (stereo not given)	-4.11% [at 30.3 µM] (inactive)
Cn1c(=O)[nH]c2ncn(C)c2c1=O	-2.5% (inactive)
C[N+]1(CC2COC(c3ccccc3)(c3ccccc3)O2)CCCCC1 (stereo not given)	-0.64% [at 13.6 µM] (inactive)
Nc1ccc(C(=O)OCC(O)CO)cc1 (stereo not given)	0.0899% [at 30.3 µM] (inactive)
CO[C@@H]1[C@H](OC(=O)/C=C/C=C/C=C/C=C/C(=O)O)CC[C@]2(CO2)[C@H]1[C@@]1(C)O[C@@H]1CC=C(C)C	-0.0399% (inactive)
CC1(c2ccccc2)OC(C(=O)O)=CC1=O (stereo not given)	-0.48% [at 30.3 µM] (inactive)
ONc1ccccc1	-0.101% (inactive)
CCC1(C)NC(=O)NC1=O (stereo not given)	-2.28% (inactive)
